According to PubChem BioAssay (NCATS):
Where “and” joins values, the source holds several entries; their conditions need not be identical. Identical values can stand only once. Results filed as inconclusive are left out. A number with no mark means an inactive call. Calls of active or inactive are those of the source. Calls come from the whole dose curve; as a rule, active = well fitted curve in the direction sought with a large enough effect; inconclusive = small, poorly fitted or top-dose-only effect, or another doubt; inactive = no such curve, though single readings can be large; an effect the other way counts as inactive or inconclusive.

Experiments:
[1] = Viability qHTS for spleen associated tyrosine kinase inhibitor (SYKi) naive MV4-11 cells (AID 1963823); note: nearly all actives have a fitted effect of over 40% in size
Outline: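 qHTS, SYK inhibitor-naive MV4-11; 500 cells/well; 72 hr compound exposure, 37 C; CellTiter-Glo added, 10 min RT; luminescence read.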

[2] = Viability qHTS for spleen associated tyrosine kinase inhibitor (SYKi) drug resistant MV4-11 cells (AID 1963824); note: nearly all actives have a fitted effect of over 35% in size
Outline: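 SYK inhibitor-resistant MV4-11 AML cells, 500 per well, added to predispensed compounds and incubated 72 hr at 37 C, 5% CO2. Viability measured by CellTiter-Glo luminescence after 10 min at room temperature.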

[3] = Quantitative highthroughput screen to assess conditional lethalithy of NOMO1 cells grown in RPMI1640 with dialyzed fetal bovine serum (RPMI+ds) (AID 1963877); note: nearly all actives have a fitted effect of over 30% in size;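 for Viability: series mostly up to about 46 µM; 100% = DMSO control wells and 0% = empty wells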
Outline: (§1)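 Each medium arm—HPLM with 10% dialyzed FBS, or RPMI1640 with 5 mM glucose and 10% untreated or dialyzed FBS—was screened against an 11-point, 3-fold compound titration for 48 h at 37 °C, with CellTiter-Glo luminescence as endpoint.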

[4] = Quantitative highthroughput screen to assess conditional lethalithy of NOMO1 cells grown in Human Plasma-Like Medium with dialyzed fetal bovine serum (HPLM+ds) (AID 1963878); note: nearly all actives have a fitted effect of over 35% in size;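 for Viability: 100% = DMSO wells and 0% = empty wells on each plate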
Outline: as §1

[5] = Cellular viability qHTS for adrenocortical cancer (ACC) cell line SW-13 (AID 1963989); conditions: SW-13 ACC cells viability, CellTiter-Glo, 48 h; activity (max response): stronger effect = lower value; note: nearly all actives have a fitted effect of over 65% in size;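 for activity (max response): cells grown in serum-free medium with ITS supplement; % is set by controls: 0 for no effect and ±100 for the full control effect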
Outline: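 SW-13 cells in ITS-supplemented serum-free DMEM were plated overnight, then exposed for 48 h at 37C to compound titrations (up to 46 uM final). Viability was read by CellTiter-Glo luminescence; four-parameter logistic fits gave IC50 and efficacy.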

[6] = Cellular viability qHTS for adrenocortical cancer (ACC) cell line NCI-H295R (AID 1963990); note: nearly all actives have a fitted effect of over 60% in size
Outline: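 Luminescent ATP read-out (CellTiter-Glo, 20 min RT) after 48 h drug exposure of NCI-H295R cells; a titration up to 46 uM final. Data normalized to doxorubicin (100% inhibition) and DMSO (0%); 4-parameter fit gives IC50, max response.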

[7] = Quantitative highthroughput screen to assess conditional lethalithy of SEM cells grown in Human Plasma-Like Medium with dialyzed fetal bovine serum (HPLM+ds) (AID 1963882); note: nearly all actives have a fitted effect of over 35% in size; for Viability: series mostly up to about 46 µM
Outline: as §1

[8] = Quantitative highthroughput screen to assess conditional lethalithy of SEM cells grown in RPMI1640 with unreated serum (RPMI+s) (AID 1963883); note: nearly all actives have a fitted effect of over 35% in size;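 for Viability: 100% = DMSO wells and 0% = empty wells without cells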
Outline: as §1

[9] = Quantitative highthroughput screen to assess conditional lethalithy of SEM cells grown in RPMI1640 with dialyzed fetal bovine serum (RPMI+ds) (AID 1963884); note: nearly all actives have a fitted effect of over 35% in size;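 for Viability: series mostly up to about 46 µM; 100% = DMSO control wells and 0% = empty wells without cells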
Outline: as §1

[10] = Quantitative highthroughput screen to assess conditional lethalithy of P12 Ichikawa cells grown in Human Plasma-Like Medium with dialyzed fetal bovine serum (HPLM+ds) (AID 1963879); conditions: Potency: viability; note: nearly all actives have a fitted effect of over 35% in size
Outline: as §1

[11] = Quantitative highthroughput screen to assess conditional lethalithy of P12 Ichikawa cells grown in RPMI1640 with dialyzed fetal bovine serum (RPMI+ds) (AID 1963880); conditions: Potency: P12-Ichikawa viability; note: nearly all actives have a fitted effect of over 35% in size;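 for Viability: 100% = DMSO wells and 0% = empty wells on each plate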
Outline: as §1

[12] = Quantitative highthroughput screen to assess conditional lethalithy of P12 Ichikawa cells grown in RPMI1640 with untreated serum (RPMI+s) (AID 1963881); conditions: Potency: viability; note: nearly all actives have a fitted effect of over 35% in size
Outline: as §1
Potency is the fitted concentration of half-maximal effect.

SMILES	Potency [1]	Potency [2]	Potency [3]	Potency [4]	activity (max response) [5]	Potency [6]	Potency [7]	Potency [8]	Potency [9]	Potency [10]	Potency [11]	Potency [12]	Potency [5]
CC(Oc1ccc(O)cc1)(P(=O)(O)O)P(=O)(O)O	inactive	inactive	26.4 µM (active)	13.2 µM (active)	1.35%	inactive	–	–	–	–	–	–	–
C[C@@H]1C[C@H]2[C@@H]3CCC4=CC(=O)C=C[C@]4(C)[C@@]3(Cl)[C@@H](O)C[C@]2(C)[C@@]1(OC(=O)c1ccco1)C(=O)CCl	16.8 µM (active) and 8.33 µM (active)	8.41 µM (active) and 4.68 µM (active)	6.62 µM (active)	–	–	–	inactive	inactive	inactive	–	–	–	–
Nc1[nH]nc2nnc(-c3c(-c4ccccc4)nn4ccccc34)cc12	9200 nM (active)	16.4 µM (active)	2.64 µM (active)	–	-4.73%	inactive	23.5 µM (active)	23.5 µM (active)	–	8.33 µM (active)	13.2 µM (active)	7.43 µM (active)	–
Cc1cc(Nc2nc(N[C@@H](C)c3ccc(F)cc3)c(C#N)cc2F)n[nH]1	651 nM (active)	580 nM (active) and 590 nM (active)	2.64 µM (active)	–	–	–	3.32 µM (active)	2.96 µM (active)	2.64 µM (active)	–	2.09 µM (active)	2.35 µM (active)	3.16 µM (active)
CNC(=O)c1cc(Oc2ccc(NC(=O)Nc3ccc(Cl)c(C(F)(F)F)c3)c(F)c2)ccn1	296 nM (active)	291 nM (active) and 590 nM (active)	inactive	3.32 µM (active)	–	7.08 µM (active)	–	0.372 µM (active)	0.332 µM (active)	–	inactive	–	–
CC(C)c1cnn2c(NCc3ccccc3)cc(N[C@@H](CO)[C@H](O)CO)nc12	1.03 µM (active) and 332 nM (active)	820 nM (active) and 263 nM (active)	0.743 µM (active)	–	–	0.631 µM (active)	–	0.59 µM (active)	0.743 µM (active)	1.32 µM (active)	1.18 µM (active)	1.05 µM (active)	0.891 µM (active)
Cc1ccc2nc(NCCN)c3ncc(C)n3c2c1	2310 nM (active)	4.61 µM (active) and 2.63 µM (active)	26.4 µM (active)	23.5 µM (active)	–	8.91 µM (active)	11.8 µM (active)	23.5 µM (active)	20.9 µM (active)	–	–	–	6.31 µM (active)
CS(=O)(=O)c1cccc(CNc2nc(Nc3ccc4c(c3)CCC(=O)N4)ncc2C(F)(F)F)c1	105 nM (active)	0.164 µM (active)	18.7 µM (active)	–	–	–	8.33 µM (active)	–	6.62 µM (active)	–	–	–	–
NCCCC(O)(P(=O)(O)O)P(=O)(O)O	inactive	inactive	16.6 µM (active)	–	-4.27%	inactive	16.6 µM (active)	2.96 µM (active)	3.72 µM (active)	–	–	–	–
Cn1c(=O)n(-c2ccc(C(C)(C)C#N)cc2)c2c3cc(-c4cnc5ccccc5c4)ccc3ncc21	27 nM (active)	164 nM (active) and 60.5 nM (active)	0.296 µM (active)	–	–	0.0751 µM (active)	0.235 µM (active)	0.166 µM (active)	0.372 µM (active)	1.05 µM (active)	1.66 µM (active)	2.09 µM (active)	–
Cn1cc(-c2[nH]c3cc(NC(=O)[C@H](N)C4CCCCC4)cc4c3c2C=NNC4=O)cn1	66.1 nM (active)	164 nM (active) and 83.3 nM (active)	5.26 µM (active)	–	–	inactive	2.96 µM (active)	–	1.18 µM (active)	–	6.62 µM (active)	7.43 µM (active)	–
CCN(CCO)CCCOc1ccc2c(Nc3cc(CC(=O)Nc4cccc(F)c4)[nH]n3)ncnc2c1	41.1 nM (active)	0.186 µM (active)	0.105 µM (active)	–	–	–	0.296 µM (active)	0.264 µM (active)	0.235 µM (active)	0.166 µM (active)	0.187 µM (active)	0.148 µM (active)	20 µM (active)
O=C(Nc1ccccc1-c1cn2c(CN3CCNCC3)csc2n1)c1cnc2ccccc2n1	9200 nM (active)	13 µM (active)	inactive	inactive	–	7.08 µM (active)	18.7 µM (active)	18.7 µM (active)	13.2 µM (active)	–	–	26.4 µM (active)	3.55 µM (active)
COc1cc(OC2CCN(C)CC2)ccc1Nc1ncc2c(n1)n(C1CCCC1)c(=O)n2C	1860 nM (active)	2.95 µM (active)	18.7 µM (active)	–	–	15.8 µM (active)	10.5 µM (active)	11.8 µM (active)	14.8 µM (active)	–	20.9 µM (active)	23.5 µM (active)	25.1 µM (active)
